From PubChem BioAssay
The source made the active and inactive calls.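 The calls were made as follows, unless noted: active = mean inhibition above 46.5%, the solvent-only control mean plus 3 SD; inactive = the rest.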

How the values were obtained:
[1] = molecular target: Nuclear receptor coactivator 3 (Homo sapiens) (UniProt Q9Y6Q9); assay: SRC3 coactivator transcriptional activity inhibitors, confirmation, cell-based, luminescence, quadruplicate (AID 588792;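 active = mean inhibition over 43.08%, the solvent-only control mean plus 3 SD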;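 also: 0% = DMSO treated cells and 100% = gossypol at 36 µM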); settings: HEK293 GAL4-SRC3 luciferase reporter, at 3.6 µM, active compounds read high
Nuclear receptor coactivator 3 (Homo sapiens), sequence (Q9Y6Q9 whole entry, looked up, the tested form may be a part): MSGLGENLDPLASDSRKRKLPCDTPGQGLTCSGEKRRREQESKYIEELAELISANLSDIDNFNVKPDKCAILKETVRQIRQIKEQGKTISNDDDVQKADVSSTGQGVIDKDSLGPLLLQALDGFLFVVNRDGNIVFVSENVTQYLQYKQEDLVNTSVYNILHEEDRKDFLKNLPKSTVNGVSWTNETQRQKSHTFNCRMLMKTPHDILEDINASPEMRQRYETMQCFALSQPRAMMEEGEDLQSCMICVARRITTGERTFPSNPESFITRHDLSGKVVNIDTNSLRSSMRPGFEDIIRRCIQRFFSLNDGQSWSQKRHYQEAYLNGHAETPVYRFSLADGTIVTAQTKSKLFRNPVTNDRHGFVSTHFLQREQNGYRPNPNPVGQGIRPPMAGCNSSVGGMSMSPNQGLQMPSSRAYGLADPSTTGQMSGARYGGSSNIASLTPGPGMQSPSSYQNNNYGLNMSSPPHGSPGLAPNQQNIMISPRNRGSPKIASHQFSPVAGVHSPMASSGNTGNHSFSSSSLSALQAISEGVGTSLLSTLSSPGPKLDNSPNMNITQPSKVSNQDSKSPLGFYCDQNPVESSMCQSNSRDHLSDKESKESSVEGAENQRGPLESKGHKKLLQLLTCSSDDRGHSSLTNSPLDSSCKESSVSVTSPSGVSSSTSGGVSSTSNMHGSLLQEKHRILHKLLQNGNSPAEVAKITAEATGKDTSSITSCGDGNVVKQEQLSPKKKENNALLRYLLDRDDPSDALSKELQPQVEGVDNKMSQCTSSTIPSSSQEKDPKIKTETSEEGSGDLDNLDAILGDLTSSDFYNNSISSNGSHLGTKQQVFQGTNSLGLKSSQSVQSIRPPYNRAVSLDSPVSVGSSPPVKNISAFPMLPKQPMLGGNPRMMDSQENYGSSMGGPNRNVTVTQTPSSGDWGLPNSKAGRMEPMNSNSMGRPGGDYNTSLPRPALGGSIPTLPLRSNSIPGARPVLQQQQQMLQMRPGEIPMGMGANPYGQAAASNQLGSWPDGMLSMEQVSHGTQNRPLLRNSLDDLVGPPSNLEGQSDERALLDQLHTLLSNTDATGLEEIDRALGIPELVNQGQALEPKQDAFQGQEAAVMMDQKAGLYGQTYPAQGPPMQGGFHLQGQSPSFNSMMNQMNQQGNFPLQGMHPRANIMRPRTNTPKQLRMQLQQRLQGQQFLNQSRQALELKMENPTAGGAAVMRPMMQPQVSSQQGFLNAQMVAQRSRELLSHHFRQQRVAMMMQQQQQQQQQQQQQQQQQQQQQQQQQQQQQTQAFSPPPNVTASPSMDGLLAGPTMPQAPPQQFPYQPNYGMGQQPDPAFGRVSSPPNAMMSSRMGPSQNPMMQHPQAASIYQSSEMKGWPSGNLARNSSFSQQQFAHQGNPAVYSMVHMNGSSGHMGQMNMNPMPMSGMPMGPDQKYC

[2] = test system: transactivating tegument protein VP16 (Human herpesvirus 1), Gal4-VP16 luciferase reporter; assay: VP16 transactivation inhibitors, counter-screen for SRC3 inhibitor project, cell-based, luminescence, high throughput (AID 588794; in the data active = inhibition above about 30%); settings: mammalian cells, VP16-driven luciferase reporter luminescence; at 3.6 µM; active compounds read high
[3] = molecular target: Nuclear receptor coactivator 1 (Homo sapiens) (UniProt Q15788); assay: SRC1 coactivator transcriptional activity inhibitors, confirmation, cell-based, luminescence, quadruplicate (AID 588820;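 active = mean inhibition above 46.68%, the untreated control wells mean plus 3 SD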;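 also: 0% = DMSO wells and 100% = gossypol 36 µM treated wells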); settings: HEK293 GAL4-SRC1 luciferase reporter, at 3.6 µM, active compounds read high
Nuclear receptor coactivator 1 (Homo sapiens), sequence (Q15788 whole entry, looked up, the tested form may be a part): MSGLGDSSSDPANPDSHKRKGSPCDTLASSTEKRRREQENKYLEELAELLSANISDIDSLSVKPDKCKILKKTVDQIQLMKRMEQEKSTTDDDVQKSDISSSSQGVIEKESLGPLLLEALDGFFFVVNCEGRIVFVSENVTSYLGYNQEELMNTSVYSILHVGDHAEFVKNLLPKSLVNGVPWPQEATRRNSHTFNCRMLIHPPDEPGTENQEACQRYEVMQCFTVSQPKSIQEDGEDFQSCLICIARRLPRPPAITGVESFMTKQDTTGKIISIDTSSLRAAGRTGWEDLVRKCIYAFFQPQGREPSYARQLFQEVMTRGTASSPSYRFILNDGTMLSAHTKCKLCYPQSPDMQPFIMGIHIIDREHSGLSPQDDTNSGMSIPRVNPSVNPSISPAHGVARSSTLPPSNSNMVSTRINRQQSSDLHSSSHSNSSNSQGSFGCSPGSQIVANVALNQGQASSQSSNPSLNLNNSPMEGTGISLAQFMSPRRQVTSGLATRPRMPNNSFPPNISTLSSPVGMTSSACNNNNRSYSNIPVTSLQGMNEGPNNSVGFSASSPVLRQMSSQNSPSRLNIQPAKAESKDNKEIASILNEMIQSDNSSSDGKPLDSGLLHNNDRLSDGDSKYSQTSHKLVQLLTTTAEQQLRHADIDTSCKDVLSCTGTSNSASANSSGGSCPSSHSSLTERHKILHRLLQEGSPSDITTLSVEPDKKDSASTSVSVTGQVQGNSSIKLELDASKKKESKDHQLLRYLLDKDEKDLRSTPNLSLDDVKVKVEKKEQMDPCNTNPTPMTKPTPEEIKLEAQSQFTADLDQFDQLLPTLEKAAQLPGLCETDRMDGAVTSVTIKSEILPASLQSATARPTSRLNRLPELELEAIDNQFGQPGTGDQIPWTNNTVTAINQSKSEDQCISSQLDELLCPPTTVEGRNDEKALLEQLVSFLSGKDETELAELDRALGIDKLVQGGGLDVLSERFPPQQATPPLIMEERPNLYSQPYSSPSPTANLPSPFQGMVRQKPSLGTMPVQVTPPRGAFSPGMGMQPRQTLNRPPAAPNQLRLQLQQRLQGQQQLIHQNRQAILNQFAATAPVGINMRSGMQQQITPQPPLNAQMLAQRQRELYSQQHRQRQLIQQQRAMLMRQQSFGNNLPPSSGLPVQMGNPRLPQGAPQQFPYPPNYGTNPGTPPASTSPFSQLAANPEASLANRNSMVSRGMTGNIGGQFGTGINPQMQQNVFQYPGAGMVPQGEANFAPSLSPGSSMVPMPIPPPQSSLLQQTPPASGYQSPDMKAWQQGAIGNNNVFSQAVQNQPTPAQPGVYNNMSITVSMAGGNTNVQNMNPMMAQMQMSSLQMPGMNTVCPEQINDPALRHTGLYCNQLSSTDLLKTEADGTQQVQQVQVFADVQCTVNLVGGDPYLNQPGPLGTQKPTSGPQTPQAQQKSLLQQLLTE

[4] = VP16 transactivation inhibitors, counter-screen for SRC1 inhibitor project, cell-based, luminescence, high throughput (AID 588824; in the data active = inhibition above about 25%); settings: cell-based VP16 transactivation luciferase luminescence; at 3.6 µM; active compounds read high
[5] = StAR promoter reporter inhibitors, counter-screen for LRH-1 inverse agonist project, cell-based, luminescence, high throughput (AID 651611; in the data active = inhibition above about 28%); settings: StAR promoter luciferase reporter counterscreen, at 3.6 µM, active compounds read high
[6] = molecular target: Nuclear receptor subfamily 5 group A member 2 (Homo sapiens) (UniProt O00482); assay: LRH-1 (NR5A2) inverse agonists, retest, confirmation, cell-based, luminescence (AID 651613; in the data active = inhibition above about 42%;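 also: HEK293T cells co-transfected with LRH-1 and StAR promoter luciferase reporter; 0% = vehicle wells and 100% = parental cells lacking receptor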); settings: cell-based LRH-1 luciferase reporter, inverse agonism; at 3.6 µM; active compounds read high
Nuclear receptor subfamily 5 group A member 2 (Homo sapiens), sequence (O00482 whole entry, looked up): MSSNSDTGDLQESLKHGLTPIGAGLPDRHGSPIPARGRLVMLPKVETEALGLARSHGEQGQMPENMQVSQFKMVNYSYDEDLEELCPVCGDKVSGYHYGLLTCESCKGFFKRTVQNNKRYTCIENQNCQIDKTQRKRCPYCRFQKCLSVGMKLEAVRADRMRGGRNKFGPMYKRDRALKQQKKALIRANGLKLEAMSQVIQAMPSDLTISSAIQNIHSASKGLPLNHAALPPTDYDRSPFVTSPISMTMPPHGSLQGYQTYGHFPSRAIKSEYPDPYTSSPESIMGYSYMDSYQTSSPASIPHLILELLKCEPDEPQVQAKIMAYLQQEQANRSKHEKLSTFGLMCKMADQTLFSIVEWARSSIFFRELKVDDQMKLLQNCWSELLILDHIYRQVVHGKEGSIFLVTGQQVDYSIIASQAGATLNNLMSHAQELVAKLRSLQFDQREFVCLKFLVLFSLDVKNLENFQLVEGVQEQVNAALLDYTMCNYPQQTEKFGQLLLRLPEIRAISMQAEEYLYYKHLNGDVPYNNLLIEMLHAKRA

[7] = molecular target: Steroidogenic factor 1 (Homo sapiens) (UniProt Q13285); assay: SF1 (NR5A1) inverse agonists, counter-screen for LRH-1 inverse agonist project, cell-based, luminescence, high throughput (AID 651614; in the data active = inhibition above about 44%;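 also: cells cotransfected with StAR promoter reporter and SF1 expression vector; 0% = vehicle on cells with receptor and 100% = vehicle on cells lacking receptor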); settings: cell-based SF1 luciferase reporter, at 3.6 µM, active compounds read high
Steroidogenic factor 1 (Homo sapiens), sequence (Q13285 whole entry, looked up, the tested form may be a part): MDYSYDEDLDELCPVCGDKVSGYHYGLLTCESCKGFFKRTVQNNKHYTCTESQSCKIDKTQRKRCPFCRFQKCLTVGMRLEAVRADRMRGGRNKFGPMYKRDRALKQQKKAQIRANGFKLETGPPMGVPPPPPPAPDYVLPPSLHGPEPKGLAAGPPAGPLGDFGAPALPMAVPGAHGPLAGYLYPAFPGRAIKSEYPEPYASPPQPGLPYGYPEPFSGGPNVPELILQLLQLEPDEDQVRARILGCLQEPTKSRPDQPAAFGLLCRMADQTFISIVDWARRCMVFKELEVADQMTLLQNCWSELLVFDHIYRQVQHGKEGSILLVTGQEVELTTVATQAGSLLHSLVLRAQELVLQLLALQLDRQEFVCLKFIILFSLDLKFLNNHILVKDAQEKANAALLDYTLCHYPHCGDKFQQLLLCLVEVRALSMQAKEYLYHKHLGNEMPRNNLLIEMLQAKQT

[8] = VP16 transactivation reporter inhibitors, counter-screen for LRH-1 inverse agonist project, cell-based, luminescence, high throughput (AID 651615; in the data active = inhibition above about 33%); settings: Gal4-VP16 luciferase reporter cells, at 3.6 µM, active compounds read high
[9] = test system: transactivating tegument protein VP16 (Human herpesvirus 1); assay: VP16 transactivation reporter inhibitors, counter-screen for SRC2 inhibitor project, cell-based, luminescence, single concentration (AID 652007; in the data active = inhibition above about 36%); settings: cell-based VP16 transactivation luciferase reporter, at 8.9 µM, active compounds read high
[10] = molecular target: Nuclear receptor coactivator 2 (Homo sapiens) (UniProt Q15596); assay: SRC2 coactivator transcriptional activity inhibitors, confirmation, cell-based, luminescence, HEK293, triplicate (AID 652008); settings: HEK293 GAL4-SRC2 luciferase reporter, at 8.9 µM, active compounds read high;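 also: 0% = DMSO-treated cells and 100% = Gossypol at 36 µM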

Compound	inhibition [1]	inhibition [2]	inhibition [3]	inhibition [4]	inhibition [5]	inhibition [6]	inhibition [7]	inhibition [8]	inhibition [9]	inhibition [10]
O=C(CN1C(=O)c2ccccc2S1(=O)=O)c1ccc2c(c1)OCCCO2	93.3% (active)	92.4% (active)	82.5% (active)	91.8% (active)	91% (active)	99.8% (active)	92.4% (active)	90.3% (active)	94.4% (active)	98% (active)
O=C(NC1CCCCC1)C(c1cccnc1)N(C(=O)CCl)c1ccccc1Cl (stereo not given)	81.8% (active)	64% (active)	67.1% (active)	59.1% (active)	54.7% (active)	70.4% (active)	67.5% (active)	64.8% (active)	38.6% (active)	55.5% (active)
Cc1ccc(C(=O)N/N=C/c2ccc([N+](=O)[O-])s2)cc1	54.5% (active)	39.1% (active)	33.7% (inactive)	44.4% (active)	70.3% (active)	83.9% (active)	75.6% (active)	52.3% (active)	82.5% (active)	92.4% (active)
Cc1cc(C(=O)CSc2nc3ccccc3[nH]2)c(C)n1CC1CCCO1 (stereo not given)	5.02% (inactive)	30.5% (active)	-86.8% (inactive)	-6.65% (inactive)	-34.6% (inactive)	-80.8% (inactive)	-1.87% (inactive)	32.9% (active)	31.5% (inactive)	50.9% (active)
Cc1ccc2oc(/N=C(\N)NC(=O)C(C)(C)C)nc2c1	82.8% (active)	73.6% (active)	65.2% (active)	61.1% (active)	80.4% (active)	51.4% (active)	75.4% (active)	61.7% (active)	77.6% (active)	91.5% (active)
